# PTHR1 ag = PTHR1 (human) receptor agonism. Q03431. HEK293 GP2 PTHR1 cells, GloSensor cAMP luminescence, 1 h. Potency, µM (top dose mostly 115 µM), inactives show at the top dose activation, usual class: activators. 410,000 compounds, 0.075% hits; further: nearly all actives have a fitted effect of over 55% in size
#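 HEK-293-derived GP2 cells expressing PTHR1 and a GloSensor cAMP reporter, 3,000/well, plated overnight, given luciferin plus IBMX (each 0.5 mM as added) for 1 h at 37 °C, then compound for 1 h at 37 °C. Luminescence was read after 15 min at room temperature.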
# GLP1R cytotox = cytotoxicity counter-screen for GLP-1 receptor inverse agonists; HEK293 cAMP-luciferase reporter cells, luminescence, 24 h; Potency, µM (doses to about 38.3 µM), without a hit: top-dose activity change, negative = inhibition, actives largely listed as inhibitors; 410,000 compounds, 0.13% hits;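 further: loss of luciferase light is scored as toxicity; on the % scale 0 is the no-effect control and ±100 the full control effect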
#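 Compound-treated cells are incubated 24 hr at 37 deg C under 5% CO2 after a 12 hour attachment period, then luciferase detection reagent is added and luminescence is measured following 12 min at room temperature; lowered signal indicates toxicity.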
# GLP-1R agonist = activates the human GLP-1 receptor; HEK293 GLP-1R CRE-luciferase, luminescence, 4-6 h; cells express a hypersensitive GLP-1R form; Potency, µM (series often up to 45.6 µM), without a hit: top-dose activation, actives largely listed as activators; 380,000 compounds, 0.007% hits; AID 624172; further: % of control where 0% means no effect
# Target sequence (P43220 whole entry, looked up): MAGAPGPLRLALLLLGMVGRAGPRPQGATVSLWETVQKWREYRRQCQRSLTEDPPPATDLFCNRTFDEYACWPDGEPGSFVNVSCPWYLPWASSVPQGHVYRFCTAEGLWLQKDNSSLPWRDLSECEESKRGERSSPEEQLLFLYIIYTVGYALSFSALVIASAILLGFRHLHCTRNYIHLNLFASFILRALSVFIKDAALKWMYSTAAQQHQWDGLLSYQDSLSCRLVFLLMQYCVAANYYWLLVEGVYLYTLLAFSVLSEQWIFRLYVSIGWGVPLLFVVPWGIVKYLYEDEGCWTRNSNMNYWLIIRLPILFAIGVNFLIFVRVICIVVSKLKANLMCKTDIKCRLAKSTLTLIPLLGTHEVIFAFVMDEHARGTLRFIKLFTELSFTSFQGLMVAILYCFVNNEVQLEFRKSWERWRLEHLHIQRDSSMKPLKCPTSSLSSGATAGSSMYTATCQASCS
# GLP-1R inv ag = acts as inverse agonist at human GLP-1 receptor; P43220; HEK293 GLP-1R CRE-luciferase, luminescence, 24 h; GLP-1R form is constitutively active; Potency, µM (highest dose often 38.3 µM), inactives show at the top dose activity change, negative = inhibition, usual class: inhibitors; 410,000 compounds, 1.6% hits; further: on the % scale 0 is the no-effect control and ±100 the full control effect; nearly all actives have a fitted effect of over 55% in size
#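 Seeding at 200 cells/uL, 12 h culture, 24 hr compound treatment, then luciferase reagent and a luminescence read; cells are HEK293 stably expressing a constitutively active GLP-1R plus cAMP-responsive luciferase.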
# Starred values were filed as active, the others as inactive; i = inactive; ? = inconclusive; · = not tested or not shown; [ ] = another dose, or the depositor's remark. Most compounds without a hit are left out; they make up all but 1.7% or so of the library. The call rests on the fitted dose curve; in most records, active means well fitted curve in the direction sought with a large enough effect; inconclusive means small, poorly fitted or top-dose-only effect, or another doubt; inactive means no such curve, though single readings can be large; an effect the other way counts as inactive or inconclusive. Potency means the concentration at half of the fitted maximal effect.
SMILES,PTHR1 ag,GLP1R cytotox,GLP-1R agonist,GLP-1R inv ag
N#CCCCC#Cc1ccc2c(c1)COc1c3ccccc3nn1-2,-45%,6%,-4%,2.5µM*
NC(=S)NN=C1c2ccccc2-c2c(F)c(F)c(F)c(F)c21,-63%,11µM*,-3%,?
CN1C(=O)[C@H]2[C@@H](c3ccc(C(F)(F)F)cc3)N[C@]3(CCCN(Cc4ccc(F)cc4)C3=O)[C@H]2C1=O,-50%,2%,4%,-24%
N/C(=N\OC(=O)c1ccc([N+](=O)[O-])cc1Cl)c1ccccn1,-95%,-2%,-8%,1.8µM*
CC(=O)Nc1sc2c(c1CN1CCCC1)CCCC2,i,-4%,7%,-29%
COc1ccccc1N1CCN(C(=O)COc2cccc(C)c2C)CC1,-5%,-3%,14%,7.1µM*
COc1cc(OC)cc(C(=O)NCCc2csc(-c3ccc(C(F)(F)F)cc3)n2)c1,-1%,2%,·,10µM*
COc1ccccc1/C=C/C=C(\C#N)C(=O)NC(C)c1ccccc1 (configuration not stated),-8%,?,13%,11µM*
CC(C)(C)c1cc(C(=O)NNc2cccc(Cl)c2)n(Cc2ccccc2)n1,i,6%,-1%,1.3µM*
COc1ccc(OC)c(CCNc2nc3ccccc3c3nc(-c4cccnc4)nn23)c1,?,3%,·,19%
Cn1ccnc1SCc1cn2cc(Br)ccc2n1,-13%[57.5 µM],-13%,-21%,4.5µM*
CN(CC(=O)NCC(c1ccco1)N1CCCCC1)S(=O)(=O)c1ccc(Cl)cc1 (configuration not stated),i,0%,15%,13µM*
O=C(O)C(Cc1ccccc1)N1C(=O)/C(=C/c2ccccc2)SC1=S (configuration not stated),-6%,1%,-6%,?
COC(=O)CN1CCN(C(c2ccccc2)c2ccccc2)CC1,i,21%,5%,-3%
N#CCCN(Cc1ccccc1)C(C(=O)NC1CCCCC1)C1CC1 (configuration not stated),-15%,2%,-9%,-5%
CCN(CC)C(=O)C1=C(C)N(CCC2=CCCCC2)C(=O)C(CC(=O)NCc2cccs2)C1 (configuration not stated),-19%,-20%,-1%,-11%
Cc1ccc(S(=O)(=O)NCC(Nc2cccc(Cl)c2)c2ccccc2)cc1 (configuration not stated),-32%,-28%,-6%,11µM*
O=C(NNC(=O)C1CCN(Cc2ccc(F)cc2Cl)CC1)Nc1ccc([N+](=O)[O-])cc1,-92%,8%,0%,4µM*
Cc1ccc2c(CC(=O)Nc3nnc(C(C)C)s3)coc2c1C,i,0%,·,2%
CC(C)(C)n1nnnc1C(c1ccc(C(F)(F)F)cc1)N(Cc1ccc(F)cc1)Cc1ccco1 (configuration not stated),i,4%,-15%,?
O=C(NCCSc1ccc(Cl)cc1)c1ccc(CN2CCOCC2)cc1,-29%,-1%[7.66 µM],12%,-6%[7.66 µM]
CCCCCCCn1ccc(O)c(CC(=O)OC)c1=O,50µM*,1%,2%,6%
CCn1cc(CN2CCN(Cc3ccc(C)o3)C(CCO)C2)c2ccccc21 (configuration not stated),i,-30%,9%,?
O=C(COc1ccccc1)Nc1nnc(SCc2cc(=O)c3ccccc3[nH]2)s1,-25%,-12%,·,-5%
CO/N=C(/C(=O)N[C@@H]1C(=O)N2C(C(=O)O)=C(CSc3cnns3)CS[C@H]12)c1csc(N)n1,·,·,-4%,·
O=S(=O)(O)OCC1OC(OC2(COS(=O)(=O)O)OC(COS(=O)(=O)O)C(OS(=O)(=O)O)C2OS(=O)(=O)O)C(OS(=O)(=O)O)C(OS(=O)(=O)O)C1OS(=O)(=O)O (configuration not stated),·,·,-3%,·
CCc1ccc2[nH]c(=O)c(CN(CCN(CC)CC)C(=O)NC3CCCCC3)cc2c1,i,?,9%,10µM*

# High-throughput results as filed in PubChem BioAssay.
